Test results from the supplement of paper PMC11417369.
In all, about 25,000 sequences were measured (“ln(normalized median fluorescence intensity)”: median about 9.3, highest 2% from about 10 on). The sample as a whole holds a higher share of the highest values than the screen did.

system: PF3D7_0420300 AP2 domain 1 (GST-tagged); assay: gcPBM binding intensity (ln(normalized median fluorescence intensity)); higher = stronger DNA binding
In short: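 The binding buffer was 1× PBS containing 1% milk, 0.2 mg/ml BSA, 0.5% salmon testes DNA and 0.03% Triton X-100. In it, GST-tagged P. falciparum DNA-binding domains expressed in E. coli were applied for 1 h to an Agilent 4 × 180k array of primer-extended double-stranded 36-bp intergenic genomic probes plus negative controls. Binding intensity, read with Alexa488 anti-GST antibody and a 488 nm scan, is the highest Masliner-normalised natural-log median intensity across replicate spots of either probe orientation.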

| Sequence | gcPBM binding intensity (ln) |
| --- | --- |
| TGTAAGAAATTGAGCGCACACATACATCTGTGGGAT [CACACA_site4945] | 9.55 |
| CACTAAAATGGACACACACACACACCGATATATATA [CACACA_site6139] | 10.2 |
| ATATAAATATTAATTACACACAAAAAAAAAAAAAAA [CACACA_site6671] | 9.35 |
| TTCCCATGTAATATTAAACACACACCCATATAACAC [CACACA_site7905] | 9.76 |
| AATGCCTTGTTGAGGTGTACTGAATGTTATTTTAAT [XGTACX_site3255] | 9.19 |
| TTTAAATACAGACATACACACATACACCCACATATA [CACACA_site8078] | 9.81 |
| AAAAACGATTAATGTGTACACACATAGTTATAAACA [CACACA_site8659] | 9.74 |
| TAGTGATATAATTATGTGCACTTAATACAGGTCGAT | 9.42 |
| AAGGGGTAAAGAAAAACACACAAAAAATAAAAATAT [CACACA_site361] | 9.65 |
| ATTCTAATTAGTAAAGTGCAGATAAAATGATGCCCT [GTGCAC_site9578] | 9.08 |
| AAAATTTTCTTTTTATGTACACATAATTTTACCGGA [XGTACX_site5276] | 9.18 |
| AAAAAAATATATTCCTAATTTATGATTAAAAGGAAT [CACACA_negctrl_site751] | 8.98 |
| TTTTATGAAAAGTATTGTACGTATAATTTATATGTA [XGTACX_site1639] | 9.04 |
| CATGTGTTCTATATTTATGTCTAACTTTTTAATTAA [CACACA_negctrl_site904] | 9.43 |
| CATGCAATATTAAACACACACTCATATAGCACAATA [CACACA_site6182] | 9.73 |
| TTTTCCCTTACAGAAAAAAAAAAATTCCTAACCCCG [CACACA_negctrl_site650] | 9.03 |
| TAAATATATATATACACACACATACACAAAAAAAAA [CACACA_site3580] | 10.1 |
| GCTCAATTTTTGGGTACACACAAATGTATAAGAATA [CACACA_site7178] | 9.22 |
| TTTTGCGAAAAAAGGTGTACTGTAAATATATTGAGG [XGTACX_site8941] | 9.09 |
| ATATATATGTATAATCGTACAGTTAACGTATTCTTA [XGTACX_site5649] | 9.26 |
| AATAAAAAAGAATATACACACATAAATATAAAATAT [CACACA_site683] | 9.9 |
| ACCTATATAAATTATACACACAAATATAAATATATA [CACACA_site2843] | 9.66 |
| ACCATATAAATAAACACACACACACCCATATATATA [CACACA_site2321] | 10.2 |

| Sequence | gcPBM binding intensity (ln) |
| --- | --- |
| TATATATATATTTATACACACACATATATTTATATA [CACACA_site8054] | 9.59 |
| TACTTACCAAAATACACACACACACCCAATATATAA [CACACA_site1871] | 10.1 |
| AAAAAAAACAGACACACACACACATATACATACATA [CACACA_site2665] | 10.2 |
| GTTTAAAAAAATTATCAACTTTAAAAAGGTAACATT [XGTACX_negctrl_site203] | 8.99 |
| TATTTATTTTTTTTTGTGCACTTAATATAATCTTAC | 9.24 |
| TCTTTTTAGATATATACACACCGTGTCTACCTATAC [CACACA_site7551] | 9.41 |
| CATTAAACCGTGGGAGCACACACACCCACCCACCCA [CACACA_site8000] | 9.87 |
| TTTAACATAAATTAAACACACAATAAAATACATTAA [CACACA_site6699] | 9.54 |
| TGTATAATAAGGAAGAGTACAAGTAAATACACACAT [XGTACX_site2084] | 9.87 |
| TTATGTTCATTATATGCACACATATATATAAATGTA [CACACA_site8947] | 9.24 |
| GTAACATACACATATACACACACACCGATATACATA [CACACA_site8278] | 10.2 |
| GTAGAGCATAATAAAACACACACATACATACATATA [CACACA_site8217] | 9.84 |
| CAAAGACACAAACACACACACACATACATACATACA [CACACA_site453] | 10.1 |
| CACACCCACAGACACACACACACATATATAATATAT [CACACA_site594] | 10.2 |
| TATAAATATACACCCACACACATATATAAATAAATA [CACACA_site7717] | 9.89 |
| TAATTTTTTTTAAATACACACTGAAATGTGAATTTT [CACACA_site4476] | 8.96 |
| TACAGATACAGATACACACACACACCGAAATAAATA [CACACA_site4865] | 10.3 |
| AAAAAAAAAAAAAGTACACACATACATATAAATATA [CACACA_site8533] | 9.72 |
| TTAAAATGTTGTAACGTGCACATTTTGTGGAAATCA [GTGCAC_site9559] | 9.07 |
| TATTTATTAAGACACACACACACACGCACAAAATAA [CACACA_site6254] | 10.2 |
| ACCTTTGATATATACACACACATAAAAAAAATATAT [CACACA_site6952] | 9.93 |
| TATACAGATAAATACACACACACATATATATATATA [CACACA_site4845] | 10 |
| CCACAGGATTGGTTCAAACACACATATTATATGACT [CACACA_site661] | 9.39 |
